# Screening results from PubChem BioAssay.
# Tb PYK inh: qHTS of Trypanosoma Brucei Inhibitors; pyruvate kinase (Trypanosoma brucei), Q57TT1; TbPYK enzyme, Kinase-Glo Plus ATP luminescence, 45 min; Potency, µM (series often up to 76.8 µM), without a hit: at the top dose activity, negative = inhibition, hits mostly inhibitors; actives 0.12% (n = 410,000); also: % is scaled to controls: 0 for no effect and ±100 for the full control effect; nearly all actives have a fitted effect of over 50% in size
#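 Readout: single end-point luminescence (Kinase-Glo Plus, 10 min). Reaction conditions were TbPYK/substrate plus 130 uM ADP, 45 min at RT, pH 7.2 TEA buffer. No-enzyme wells served as controls, and data were normalized before concentration-response fitting.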
# NS1 inh: qHTS Assay for Inhibitors of Influenza NS1 Protein Function | Potency, µM (highest dose often 46.1 µM), without a hit: top-dose activity, positive = more growth | actives 0.4% (n = 270,000); calls by dose curve; also: actives are rising curves; nearly all actives have a fitted effect of over 50% in size
#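 OD600 was taken as the measure of yeast growth restored by compound in an NS1-expressing S. cerevisiae strain. Cells had been washed out of glucose medium and diluted 1:100 into galactose -URA medium, pH 6.0.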
# Giardia FBPA inh-1: qHTS Assay for Inhibitors of Fructose-1,6-bisphosphate Aldolase from Giardia Lamblia | actives 0.71% (n = 290,000) | AID 2451, 2010 | Potency, µM (top dose mostly 59.6 µM), without a hit: at the top dose activity, negative = inhibition, actives largely listed as inhibitors | purified Giardia FBPA | A8B2U2; also: % is scaled to controls: 0 for no effect and ±100 for the full control effect; nearly all actives have a fitted effect of over 55% in size
# Target sequence (A8B2U2 whole entry, looked up): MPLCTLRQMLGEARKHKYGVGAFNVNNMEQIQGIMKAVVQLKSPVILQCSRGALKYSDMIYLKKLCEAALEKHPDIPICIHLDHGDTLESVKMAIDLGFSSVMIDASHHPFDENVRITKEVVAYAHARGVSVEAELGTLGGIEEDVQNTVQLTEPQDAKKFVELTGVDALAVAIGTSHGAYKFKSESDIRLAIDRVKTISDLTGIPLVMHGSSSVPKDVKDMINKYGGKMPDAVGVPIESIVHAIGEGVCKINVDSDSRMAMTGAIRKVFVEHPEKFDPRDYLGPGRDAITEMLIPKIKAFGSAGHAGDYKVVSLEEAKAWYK
#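 Giardia FBPA (40 nM reagent) was preincubated 10 min at RT with compound (up to 57.5 uM final), then substrate plus GAPDH/TPI/NAD/arsenate coupling system with diaphorase/resazurin was added; resorufin fluorescence (525/598 nm) was read after 20 min.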
# Sm TGR inh: qHTS Assay for the Inhibitors of Schistosoma Mansoni Peroxiredoxins. Potency, µM (doses to about 114 µM), for inactives: at the top dose activity change, negative = inhibition, usual class: inhibitors. purified TGR, DTNB reduction, TNB absorbance 405 nm. actives 3% (n = 360,000). Schistosoma mansoni thioredoxin glutathione reductase (TGR), Q962Y6. AID 485364, 2010; also: % is scaled to controls: 0 for no effect and ±100 for the full control effect; nearly all actives have a fitted effect of over 60% in size
#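 Kinetic colorimetric format: TGR-catalysed, NADPH-driven DTNB reduction monitored via TNB absorbance. Enzyme dispensed at 20 nM; compound exposure 15 min at room temperature before reaction start.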
# LmPK inhibitor: qHTS Assay for Inhibitors of Leishmania Mexicana Pyruvate Kinase (LmPK) | Q27686 | purified LmPK, Kinase-Glo ATP luminescence, 1 h | Potency, µM (top dose mostly 57.5 µM), for the others: at the top dose activity change, negative = inhibition, most hits filed as inhibitors | actives 0.37% (n = 290,000) | AID 1721, 2009; also: % is scaled to controls: 0 for no effect and ±100 for the full control effect
#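 Purified LmPK (0.1 nM) converted ADP (0.1 mM) to ATP with PEP (0.5 mM) in imidazole buffer pH 7.2 with KCl and MgCl2, 1 h at room temperature. ATP was read by Kinase-Glo luminescence; data normalized to uninhibited and no-enzyme controls.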
# RE007 growth inh: qHTS Assay for Inhibitors of the HIV-1 protein Vpr; AID 651644, 2012; actives 0.21% (n = 360,000); Potency, µM (top dose mostly 92.2 µM), inactives show at the highest dose activity change, negative = less growth, hits mostly inhibitors; S. pombe RE007 Vpr strain, BacTiter-Glo ATP luminescence, 24 h; active = well fitted falling curve with a large enough effect; inconclusive = small, poorly fitted or top-dose-only effect; inactive = no such curve, though single readings can be large or run the other way; also: % is scaled to controls: 0 for no effect and ±100 for the full control effect; nearly all actives have a fitted effect of over 50% in size
#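 Fission yeast strain RE007, carrying one chromosomally integrated HIV-1 vpr copy, was seeded at OD 0.01 in PMG+AL medium with 23 nL pinned compound. After 24 h at 30 °C and 99% humidity, viability was read by BacTiter-Glo luminescence.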
# Giardia growth: qHTS Assay for Inhibitors of Fructose-1,6-bisphosphate Aldolase from Giardia Lamblia: Giardia lamblia growth inhibition; Giardia lamblia trophozoite growth inhibition; shares compounds with Giardia FBPA inh-1; actives 5% (n = 1,500); AID 2785, 2010; Potency, µM (top dose mostly 57.5 µM), inactives show at the highest dose activity change, negative = inhibition, most hits filed as inhibitors;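 also: trophozoites exposed to compound for 48 h at 37 °C; % is scaled to controls: 0 for no effect and ±100 for the full control effect; nearly all actives have a fitted effect of over 70% in size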
# Mammal cell tox: qHTS Assay for Inhibitors of Fructose-1,6-bisphosphate Aldolase from Giardia Lamblia: Mammalian cellular toxicity; shares compounds with Giardia FBPA inh-1; mammalian cell viability counter-screen, qHTS; Potency, µM (highest dose often 57.5 µM), inactives show top-dose viability change, negative = toxicity, most hits filed as inhibitors; actives 4% (n = 1,500); AID 2786, 2010;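 also: Chinese hamster ovary cells used as mammalian cytotoxicity surrogate; viability measured as cellular ATP by luminescence; compound exposure lasted 48 h before reading; % is scaled to controls: 0 for no effect and ±100 for the full control effect; nearly all actives have a fitted effect of over 60% in size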
# Giardia FBPA inh-2: qHTS Assay for Inhibitors of Fructose-1,6-bisphosphate Aldolase from Giardia Lamblia: Primary screen confirmation; shares compounds with Giardia FBPA inh-1; purified Giardia aldolase enzyme activity, qHTS; Potency, µM (highest dose often 57.5 µM), inactives show top-dose activity change, negative = inhibition, actives largely listed as inhibitors; actives 5% (n = 1,500); AID 2787, 2010; also: % is scaled to controls: 0 for no effect and ±100 for the full control effect; nearly all actives have a fitted effect of over 45% in size
# Rabbit aldolase: qHTS Assay for Inhibitors of Fructose-1,6-bisphosphate Aldolase from Giardia Lamblia: Rabbit FBPA Selectivity; shares compounds with Giardia FBPA inh-1; Rabbit muscle FBPA enzyme inhibition, selectivity counter-screen; Potency, µM (series often up to 57.5 µM), inactives show at the highest dose activity, negative = inhibition, actives largely listed as inhibitors; actives 4% (n = 1,500); AID 2794, 2010; also: % is scaled to controls: 0 for no effect and ±100 for the full control effect; nearly all actives have a fitted effect of over 60% in size
# Target sequence (P00883 whole entry, looked up): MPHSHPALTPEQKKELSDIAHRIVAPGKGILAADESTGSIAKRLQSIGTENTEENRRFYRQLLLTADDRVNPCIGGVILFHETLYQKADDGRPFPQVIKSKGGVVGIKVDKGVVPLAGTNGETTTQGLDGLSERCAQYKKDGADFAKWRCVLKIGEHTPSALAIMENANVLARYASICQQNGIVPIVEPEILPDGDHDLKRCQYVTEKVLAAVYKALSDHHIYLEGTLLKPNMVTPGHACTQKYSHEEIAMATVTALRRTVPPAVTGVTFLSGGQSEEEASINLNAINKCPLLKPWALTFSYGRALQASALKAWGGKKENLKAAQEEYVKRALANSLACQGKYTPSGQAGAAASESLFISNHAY
# GAPDH coupling: qHTS Assay for Inhibitors of Fructose-1,6-bisphosphate Aldolase from Giardia Lamblia: Coupling assay counterscreen confirmation | Potency, µM (top dose mostly 57.5 µM), for the others: at the top dose activity change, negative = inhibition, actives largely listed as inhibitors | shares compounds with Giardia FBPA inh-1 | GAPDH coupling enzyme counterscreen, biochemical, qHTS | actives 6% (n = 1,500) | AID 2795, 2010; also: % is scaled to controls: 0 for no effect and ±100 for the full control effect; nearly all actives have a fitted effect of over 55% in size
# * = called active by the depositor; ? = inconclusive; / = no result shown; [ ] = another dose, or the depositor's remark. Only some compounds are listed: those with a hit (about 3.5% of all), similar ones and a draw of the others. Unless noted, calls follow the shape of the dose curve; as a rule, active = well fitted curve in the direction sought with a large enough effect; inconclusive = small, poorly fitted or top-dose-only effect, or another doubt; inactive = no such curve, though single readings can be large; an effect the other way counts as inactive or inconclusive. Potency is read from the fitted curve at half-maximal effect.
SMILES,Tb PYK inh,NS1 inh,Giardia FBPA inh-1,Sm TGR inh,LmPK inhibitor,RE007 growth inh,Giardia growth,Mammal cell tox,Giardia FBPA inh-2,Rabbit aldolase,GAPDH coupling
Cc1cc(C)cc(Nc2ccc3nonc3c2[N+](=O)[O-])c1,1%,/,/,/,/,18%,/,/,/,/,/
O=C(CN1C(=O)CCc2cc(S(=O)(=O)N3CCOCC3)ccc21)Nc1cccc(Cl)c1,1%,/,/,2%,/,/,/,/,/,/,/
CCN1CCN(CC(=O)Nc2nc3ccccc3s2)CC1,6%,13%,10µM*,-19%,0%,1%,-22%,-5%,2%,8%,3%
CN1CCO/C1=C(\C(Cl)=C(Cl)Cl)[N+](=O)[O-],6%,/,18µM*,32µM*,-3%,-20%,-29%,-9%,-3%,5%,4%
O=C(CCC(=O)c1cccs1)NNC(=O)c1ccc(Cl)cc1,1%,/,/,-34%,/,-11%,/,/,/,/,/
COC(=O)CC1C(=O)NCCN1C(=S)NC(=O)c1ccccc1[N+](=O)[O-] (stereo not drawn),-8%,5%,7.1µM*,0%,1%,-3%,-36%,-12%,2%,2%,13%
Oc1ccc(-c2cn3c(n2)SCC3)cc1O,?,-3%,18µM*,?,?,2%,0%[10.4 µM],-13%,?,?,-16%
O=C(CC1C(=O)OCC2CCCCN21)Nc1ccccc1C(F)(F)F (stereo not drawn),-17%,/,22µM*,?,2%,-11%,54%,23%,5%,0%,13%
COC(=O)c1ccccc1NC(=O)Cn1nc(C)c2nn(-c3ccc(Cl)cc3)c(C)c2c1=O,-1%,/,/,11%,/,/,/,/,/,/,/
Cc1ccccc1/C=N/Nc1nc2ccccc2c(=O)n1O,-21%,-9%,18µM*,-1%,2%,6%,?,-6%,-22%,-14%,-15%
COc1ccccc1NC(=S)N(Cc1ccc(C)cc1)Cc1cccnc1,5%,/,-9%,1%,-2%,-24%,/,/,/,/,/
Nc1cccc2[nH]c(C(F)(F)F)nc12,-24%,/,20µM*,?,-23%,-19%,-22%,?,?,-13%,-24%
COc1ccc(/C=N/NC2=NS(=O)(=O)c3ccccc32)cc1OC,-3%,?,10µM*,8%,7%,3%,11%[10.4 µM],27%,13%,12%,-7%
CCn1c(O)c(C#N)c(C)cc1=O,0%,0%,13µM*,?,4%,-3%,?,28%,?,?,?
CCOc1ccc(CN2CCN(S(=O)(=O)c3ccc(NC(C)=O)cc3)CC2)cc1,15%,/,16µM*,-10%,1%,-1%,?,1%,3%,7%,4%
CCCC[C@]12Cc3cc(C#N)ccc3C(O1)c1c(c3cc(F)ccc3oc1=O)O2,/,18%,-23%[12.9 µM],-33%[22.9 µM],-5%[11.5 µM],/,/,/,/,/,/
CNCCCNC(=O)c1ccc(/C=N/O)nc1,-11%,/,16µM*,-35%,2%,7%,60%,-6%,1%,8%,4%
CCC(C)c1c(O)nc(SCC(=O)Nc2ccccc2)[nH]c1=O (stereo not drawn),-2%,-4%,7%,-3%,5%,-17%,/,/,/,/,/
COc1ccc(NC(=O)Cc2ccc(Cl)c(Cl)c2)cn1,5%,/,-4%,7%,11%,1%,/,/,/,/,/
O=C(Nc1ccc(F)c(Cl)c1)N1CCC(CN2CCc3ccccc3C2)CC1,-3%,/,/,-9%,/,/,/,/,/,/,/
NC1CCCC[C@@H]1N (stereo partly drawn),/,/,-13%,/,/,/,/,/,/,/,/
CCOC(=O)c1c(-c2ccccc2)csc1NC(=O)C(C)NCCCN1CCOCC1 (stereo not drawn),-4%,/,18µM*,-15%,11%,3%,4.5µM*,-2%,-6%,-4%,-3%
O=[N+]([O-])c1ccccc1/C=N/n1c(C(F)(F)F)n[nH]c1=S,?,/,18µM*,-7%,5%,?,-2%[10.4 µM],4%,?,?,?
O=c1cc(CN2CCN(Cc3ccccc3)CC2)c2ccc(O)c(O)c2o1,6%,3%,18µM*,?,-2%,3%,-28%,-28%,?,?,-24%
CCC(=O)N1CCc2cc(S(=O)(=O)NCCC(=O)Nc3ccc(OC)c(Cl)c3)ccc21,2%,/,/,2%,/,/,/,/,/,/,/
OCC#CCSc1nnc(-c2ccc(Br)cc2)o1,-1%,-12%,-11%,-8%,-2%,?,/,/,/,/,/
CCOC(=O)N1CCN(CC(=O)Nc2nnc(C(F)(F)F)s2)CC1,22%,?,5µM*,-16%,-3%,0%,?,-6%,7%,6%,-10%
